About 890 (0.31%) of roughly 290,000 compounds were called active. Cut-off read from the data, not from the text of the source: active = inhibition mostly above about 52% (no sharp cut-off); inactive = mostly below about 76%. Many of the other results were omitted from the sample, so actives are more common in it than they were.
Assay: inhibitors of HIV fusion peptide binding, primary screen, biochemical, uHTS, fluorescence dequenching (AID 1986)
Settings: cell-free peptide binding, 30 min, stronger effect = higher value
[1] = measured here: repeat confirmation average inhibition, at 18.6 µM

| SMILES | inhibition (at 20 µM) | inhibition [1] [%] |
| --- | --- | --- |
| O=C(O)CCCCCCCC(=O)O | -0.3% (inactive) |  |
| CN1CCN(c2ccc(NC(=O)CSc3nnnn3-c3ccccc3F)cc2)CC1 | -0.3% (inactive) |  |
| COc1ccc(/C=c2\sc3nc(-c4ccccc4OC)nn3c2=O)c(OC)c1 | 11.2% (inactive) |  |
| CC1=CC(=O)c2ccccc2C1=O | -2.1% (inactive) |  |
| Cn1c(N=Nc2ccc(N3CCOCC3)cc2)[n+](C)c2ccccc21 | -4.1% (inactive) |  |
| Cc1ccc2c(c1)C1C=CCC1C(C(=O)O)N2 (stereo not drawn) | 62.4% (active) |  |
| COc1c(/C=C2\SC(=Nc3ccccc3Cl)NC2=O)cccc1[N+](=O)[O-] | 20% (inactive) |  |
| COCC(C)n1c(SCC(=O)c2cc(C)n(C)c2C)nc2ccccc2c1=O (stereo not drawn) | 0.2% (inactive) |  |
| O=C(O)CN1C(=O)/C(=C\C(Br)=C\c2ccccc2)SC1=S | 62.6% (active) |  |
| CCN(CC)c1ccc(C=O)c(OC)c1 | -0.9% (inactive) |  |
| O=C1c2ccccc2C(=O)N1Cc1cc(Cl)c(O)c([N+](=O)[O-])c1 | -1.1% (inactive) |  |
| CCC(C)N1C(=O)/C(=C/c2c(NCCCOC(C)C)nc3c(C)cccn3c2=O)SC1=S (stereo not drawn) | 75.6% (active) | 144 |
| Cc1c(C(=O)Nc2cccnc2Cl)oc2ccccc12 | -1% (inactive) |  |
| Cc1ccc(NC(=S)NCCN(C2CCCCC2)C2CCCC2)cc1C | 0.4% (inactive) |  |
| CC1=C(C#N)c2nc(N)c(C#N)c(C)c2/C1=C\c1ccc(C)cc1 | 15.6% (inactive) |  |
| O=C(O)c1cccc(NC(=S)N/N=C/c2cccc(O)c2)c1 | 1.3% (inactive) |  |
| O=C(CCN1CCc2ccccc2C1)c1ccc2c(c1)OCCO2 | 1.4% (inactive) |  |
| O=C(O)Cc1cc(I)c(Oc2ccc(O)c(I)c2)c(I)c1 | 68.9% (inactive) | 33.9 |
| CCOc1cc(/C=N/NC(=O)CN2CCCCC2)ccc1OCc1ccc(Cl)cc1 | -0.7% (inactive) |  |
| Cc1cccc(Cn2c(=O)c3c(nc4n3CCN4Cc3ccco3)n(C)c2=O)c1 | -3% (inactive) |  |
| CCN(CC)C(=O)CSc1nc(O)c(Cc2ccc(OC)cc2)c(=O)[nH]1 | 0.3% (inactive) |  |
| COc1ccc(OC)c(-c2oc3ccccc3c(=O)c2O)c1 | -0.8% (inactive) |  |
| COc1ccnc(CN(C)C(=O)C2CCC(=O)N(Cc3cccc(C(F)(F)F)c3)C2)c1 (stereo not drawn) | 4.4% (inactive) |  |
| O=C1S/C(=C\C=C\c2ccco2)C(=O)N1c1ccccc1 | 54.9% (inactive) | -0.6 |
| CS(=O)(=O)C1=NN2C(=N)/C(=C\c3ccc(OC(=O)c4ccco4)cc3)C(=O)N=C2S1 | 47.6% (inactive) |  |

| SMILES | inhibition (at 20 µM) | inhibition [1] [%] |
| --- | --- | --- |
| CCn1cc(C(=O)N2CCCC2)c(=O)c2cc(S(=O)(=O)N3CC(C)CC(C)C3)ccc21 (stereo not drawn) | 1.1% (inactive) |  |
| CCOc1cc(N2CCOCC2)c(OCC)cc1NC(=O)COC(=O)c1cc2ccccc2cc1O | -0.9% (inactive) |  |
| CCOC(=O)C1CCN(C(=O)c2cc3cc4ccc(OC)cc4nc3o2)CC1 | -0.9% (inactive) |  |
| Cc1ccc(CSc2nc3ccccc3c(=O)n2CCCC(=O)NCc2ccco2)cc1 | -1.1% (inactive) |  |
| CCS(=O)(=O)C1=NN2C(=N)/C(=C\c3ccc(OS(=O)(=O)c4ccccc4)cc3)C(=O)N=C2S1 | 39.1% (inactive) |  |
| N#Cc1cccc(NC(=O)CSc2ccc3c4c(cccc24)C(=O)c2ccccc2-3)c1 | 74.2% (active) |  |
| Cc1ccccc1C(=NC(=O)c1ccccc1)c1ccccc1 | 0.6% (inactive) |  |
| CN(C)[C@@H]1C(=O)C(C(N)=O)=C(O)[C@@]2(O)C(=O)C3=C(O)c4c(O)ccc(Cl)c4[C@@H](O)[C@H]3C[C@@H]12 | 58.4% (active) |  |
| O=C(O)c1cc(N2CCOCC2)nc2ccccc12 | 0.2% (inactive) |  |
| O=C1/C(=C/c2ccco2)Cc2ccccc21 | 29.3% (inactive) |  |
| O=C1/C(=C\c2ccc(Br)cc2)SC(=S)N1NS(=O)(=O)c1ccccc1 | 67.6% (inactive) | 0.2 |
| CCCCCCCCCCCCCCCC[n+]1ccc(C(N)=O)cc1 | -14.2% (inactive) |  |
| O=C(CC1Nc2cccc3cccc(c23)NC1=O)Nc1ccccc1 (stereo not drawn) | 57.7% (active) |  |
| O=C(CCCn1c(=S)[nH]c2ccccc2c1=O)NCCSCc1ccccc1 | 1.5% (inactive) |  |
| N#CC1=C(N)n2c(s/c(=C\c3cccs3)c2=O)=C(C#N)C1c1cccs1 (stereo not drawn) | 74.8% (active) |  |
| O=C(CN1C(=O)NC2(CCCCCCC2)C1=O)N1CCN(C(=O)c2ccco2)CC1 | 1.6% (inactive) |  |
| CCOc1cc(/C=C2\C(=O)ON=C2c2ccccc2)ccc1OC | 0.3% (inactive) |  |
| NC(=O)c1c(NC(=O)c2ccccc2F)sc2c1CCCC2 | -0.3% (inactive) |  |
| COc1cccc(OC)c1OCCCOc1ccc([N+](=O)[O-])cc1Cl | 1.3% (inactive) |  |
| CCOc1cc2c(cc1/C=C/C(=O)O)OC(C)C2 (stereo not drawn) | -2.8% (inactive) |  |
| O=C(O)C(Cc1ccccc1)N1C(=O)/C(=C/C=C/c2ccco2)SC1=S (stereo not drawn) | 69.2% (active) |  |
| COC(=O)C(=Cc1ccc(-c2ccsc2C(=O)OC)o1)C(=O)OC | -1% (inactive) |  |
| COc1ccc(/C=C/C(=O)NC(=S)Nc2cc3oc4ccccc4c3cc2OC)cc1 | 1.6% (inactive) |  |
| N[C@@H](Cc1cc(I)c(Oc2ccc(O)c(I)c2)c(I)c1)C(=O)O | 30.3% (inactive) |  |

Reference: PubChem BioAssay AID1986 (Sanford-Burnham Center for Chemical Genomics, 2009)
